Screens: PubChem, National Center for Advancing Translational Sciences (NCATS)
Sfp inh = qHTS Assay for Inhibitors of Bacillus subtilis Sfp phosphopantetheinyl transferase (PPTase) | 4'-phosphopantetheinyl transferase ffp (Bacillus subtilis), Q9F4F7 | Biochemical Sfp PPTase activity, qHTS | Potency, µM, without a hit: largest response in the series, negative = inhibition, usual class: inhibitors | 3.5% of 310,000 active | AID 1490, 2009;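 note: the enzyme is Sfp with the accession as filed and its product quenches rhodamine fluorescence; 0% = enzyme reaction without inhibitor and -100% = no enzyme wells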
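Compounds were incubated with enzyme (final 15 nM) for 15 min at room temperature before substrate addition started the reaction. Fluorescence at 525 nm excitation, 598 nm emission was recorded immediately and after 30 minutes.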
PINK1 modulator = A Quantitative High throughput Screen to Identify Chemical Modulators of PINK1 Expression. Potency, µM (doses to about 76.6 µM), inactives show at the highest dose activation (PINK1 increase), hits mostly activators. 0.2% of 410,000 active. PINK1 immunofluorescence, high-content cytometry, 24 h; active = well fitted activation curve with a large enough effect; inconclusive = small, poorly fitted or top-dose-only effect; cell line not stated here; note: % of control where 0% means no effect; nearly all actives have a fitted effect of over 65% in size
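Stable cell line, 250 cells/well, 12 h attachment; compounds pinned at 5 concentrations, 24 h; CCCP control. Fixed with nuclear dye, primary antibodies 12 h at 10 degrees C, secondary plus cell stain; laser-scanning cytometer read.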
Epigenetic derep = Quantitative High-Throughput Screen for Regulators of Epigenetic Control; murine LDR cells, GFP reporter derepression, 30 h; Potency, µM (doses to about 53.9 µM), for the others: top-dose GFP activation, actives largely listed as activators; 0.2% of 280,000 active; AID 1865, 2009; note: % of control where 0% means no effect; nearly all actives have a fitted effect of over 60% in size
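Murine LDR cells bearing a silenced CMV-driven GFP reporter were exposed to compound for 30 h at 37 C. After PBS washes, GFP-positive cells (20-120 um objects) counted by laser-scanning microplate cytometry.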
ClpP mod = qHTS Assay for Activators of ClpP; ATP-dependent Clp protease proteolytic subunit (Bacillus subtilis (strain 168)), P80244; purified B. subtilis ClpP, FRET peptide cleavage, 20 min; Potency, µM (titrated, usually from 57.5 µM), inactives show top-dose activity change, negative = active; 1.9% of 340,000 active; AID 651965, 2013; active = well fitted falling curve with a large enough effect; inconclusive = small, poorly fitted or top-dose-only effect; inactive = no such curve, though single readings can be large or run the other way; note: the source files actives as falling curves though it sought activators and does not explain the sign; nearly all actives have a fitted effect of over 65% in size
Target sequence (P80244 whole entry, looked up): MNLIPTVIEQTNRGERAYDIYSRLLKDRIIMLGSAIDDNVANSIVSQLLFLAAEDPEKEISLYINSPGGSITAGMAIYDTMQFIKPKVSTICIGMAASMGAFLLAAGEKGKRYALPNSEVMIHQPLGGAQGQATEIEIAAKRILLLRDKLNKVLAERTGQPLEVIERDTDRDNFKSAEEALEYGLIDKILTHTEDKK
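Purified B. subtilis ClpP, 10 microg/mL final in Tris/HCl pH8 with KCl, BSA, glycerol and Tween-20, cleaved an Abz/nitrotyrosine-quenched decapeptide. Fluorescence (ex 320, em 430) was read at 0 and 20 min at room temperature. Delta was normalized to 5.8 microM ADEP and DMSO/no-enzyme controls.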
Gal4-VP16 FLuc = VP16 counterscreen qHTS for inhibitors of ROR gamma transcriptional activity; Drosophila S2 Gal4-VP16 UAS-luciferase, luminescence, 20 h; Potency, µM (highest dose often 53.6 µM), for the others: at the top dose activity, negative = inhibition, most hits filed as inhibitors; 3.5% of 310,000 active; AID 2546, 2010;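 note: Gal4-VP16 expression switched on by copper sulfate through the metallothionein promoter; % is set by controls: 0 for no effect and ±100 for the full control effect; nearly all actives have a fitted effect of over 50% in size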
RORg inh = qHTS for inhibitors of ROR gamma transcriptional activity | Potency, µM (titrated, usually from 53.6 µM), for inactives: top-dose activity change, negative = inhibition, hits mostly inhibitors | Drosophila S2 Gal4-RORgamma UAS-luciferase reporter, 20 h | Nuclear receptor ROR-gamma (Mus musculus), P51450 | 5.4% of 310,000 active | AID 2551, 2010; note: % is set by controls: 0 for no effect and ±100 for the full control effect; nearly all actives have a fitted effect of over 60% in size
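ROR gamma transcriptional activity was tracked as Gal4-UAS luciferase output in stably transfected Drosophila Schneider cells, with compound added 1 hr before 700 uM copper sulfate induction and a 20 hr ambient-temperature incubation.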
* hit, by the source's call; ? = inconclusive; · = not tested or not shown; [ ] = remark or other dose. In the library only some 8.1% were active in any assay of this set; here they are far more common. Unless noted, calls come from the whole dose curve; as a rule, active = well fitted curve in the direction sought with a large enough effect; inconclusive = small, poorly fitted or top-dose-only effect, or another doubt; inactive = no such curve, though single readings can be large; an effect the other way counts as inactive or inconclusive. Potency is the fitted concentration of half-maximal effect.

SMILES	Sfp inh	PINK1 modulator	Epigenetic derep	ClpP mod	Gal4-VP16 FLuc	RORg inh
COC(=O)CN1C(=O)S/C(=C/c2cc(C)n(C)c2C)C1=O	12%	15%[38.3 µM]	-1%	-2%	-1%	12%
CCOc1cccc(C2c3c(-c4cc(C)ccc4O)n[nH]c3C(=O)N2Cc2ccco2)c1 (stereo not drawn)	·	3%	-1%	4%	·	·
O=C(NC1CCCCC1)NC1CC2CCC(C1)N2C(=S)NCc1ccco1 (stereo not drawn)	45µM*	·	0%	1%	0%	9%
CC1CCC/C(=N\NC(=S)Nc2ccccc2)C1 (stereo not drawn)	-13%	2%	1%	0%	?	7.9µM*
CCCCNC(=S)N/N=C/c1ccc(OCC(=O)Nc2c(C)cc(C)cc2C)c(OC)c1	6%	13%	0%	·	5µM*	?
S=c1[nH]nc(-c2ccc(Br)cc2)n1-c1ccc2c(c1)OCCO2	40µM*	-1%	-4%	1%	-29%	0.4µM*
CCN1CCN(C(=O)c2cnn(-c3ccc(F)cc3)c2-n2cccc2)CC1	·	-1%	-4%	0%	·	·
Cc1ccc(S(=O)(=O)N(CC(=O)O)Cc2cccc(C)c2)cc1	·	·	10%	·	·	·
COc1cccc(/C=N/NC(=O)c2ccc([N+](=O)[O-])cc2Cl)c1O	5%	1%	-3%	-2%	0.63µM*	0.35µM*
N#Cc1c(C(F)(F)F)cc(-c2ccc(F)cc2)nc1SCC(=O)Nc1ccccc1	·	3%	7%	4%	·	·
O=C(CCN1Cc2ccccc2OC(c2ccccc2F)C1)N1CCC(N2CCCC(O)C2)CC1 (stereo not drawn)	·	6%	·	·	·	·
CCNC(=S)N1CCN=C1Nc1nc(C)cc(C)n1	17%	2%	-4%	·	9%	18µM*
Cc1ccc(OCCn2c(-c3ccc(Br)cc3)nc3ccccc3c2=O)cc1C	·	1%	-1%	-5%	·	·
O=C(COC(=O)c1cccc(F)c1)Nc1cccnc1Cl	15%	-1%	0%	25µM*	-5%	0%
N#CC1=C(S)N(c2ccc(F)cc2)C(c2cccs2)NC1=O (stereo not drawn)	56µM*	3%	2%	-1%	2%	?
CCOC(=O)Cc1nnc(NC(=O)C2CCCCC2)s1	18%	1%	-1%	1%	0%	14%
[O-][n+]1ccccc1SCc1ccccc1	·	1%	·	0%	·	·
COc1ccc(OC)c(/C=N/NC(=O)CNC(=O)c2cccc3ccccc23)c1	13%	4%	·	18µM*	-6%	15%
CCS(=O)(=O)c1ncc(Cl)c(C(=O)Nc2ccccc2)n1	·	-2%	0%	0%	·	·
O=C(O)CCc1cccc2ccccc12	·	0%	·	0%	·	·
CCCCCCCCC[n+]1cccc2c3ccccc3ccc21	-9%	?	0%	?	2.5µM*	8.9µM*
S=C(NCCN1CCCCC1)Nc1ccc(Br)cc1	-2%	4%	-1%	·	-9%	?
CCOC(=O)c1c(-c2ccccc2)nc2ccc(C)cn12	20%	-1%	6%	-7%	-1%	?
Cc1cccc(C)c1NC(=S)NC(=O)CCc1ccccc1	5%	14%[38.3 µM]	0%	-1%	10µM*	2.8µM*
O=[N+]([O-])c1ccc(N/N=C\c2ccccc2OCc2ccccc2)cc1	16%	9%	4%	2%	2%	17%
